# Test results from ChEMBL document CHEMBL3988442, “University of Dundee, Small-Polar-MMV Screening Library” (2021).
# Molecular target: T1, Methionyl-tRNA synthetase, putative (Leishmania donovani (strain BPK282A1)) (UniProt E9BF75)
# T1 sequence (whole entry): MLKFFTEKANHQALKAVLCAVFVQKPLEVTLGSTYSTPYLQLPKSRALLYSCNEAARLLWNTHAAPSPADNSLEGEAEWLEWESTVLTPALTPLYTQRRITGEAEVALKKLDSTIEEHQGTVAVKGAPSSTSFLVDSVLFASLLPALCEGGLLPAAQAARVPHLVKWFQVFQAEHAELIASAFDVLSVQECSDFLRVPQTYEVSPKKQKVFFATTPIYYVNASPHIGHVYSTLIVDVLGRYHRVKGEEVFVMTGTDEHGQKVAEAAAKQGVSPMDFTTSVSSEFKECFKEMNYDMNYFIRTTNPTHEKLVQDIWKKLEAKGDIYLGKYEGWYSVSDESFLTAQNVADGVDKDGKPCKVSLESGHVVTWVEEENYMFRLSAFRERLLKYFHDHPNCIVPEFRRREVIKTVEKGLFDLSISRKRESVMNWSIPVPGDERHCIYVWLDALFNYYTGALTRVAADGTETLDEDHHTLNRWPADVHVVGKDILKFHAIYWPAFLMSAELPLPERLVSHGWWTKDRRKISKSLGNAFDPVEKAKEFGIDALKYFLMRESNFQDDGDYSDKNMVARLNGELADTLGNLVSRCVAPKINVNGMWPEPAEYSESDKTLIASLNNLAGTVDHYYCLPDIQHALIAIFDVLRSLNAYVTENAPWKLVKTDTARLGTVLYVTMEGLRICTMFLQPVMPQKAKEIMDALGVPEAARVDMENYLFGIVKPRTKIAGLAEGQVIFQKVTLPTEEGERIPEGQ
# Assay: Leishmania donovani Methionine tRNA synthetase (LdMetRS):v7. Dose response assay
# Type: functional
# Design: conc 80 nM, time 150 minutes
compound,measurement,setting,value
NCC1Cc2cc(-c3nccc(N4CCC(O)CC4)n3)cc(F)c2O1 (stereo unspecified),PXC50,"BOTTOM 4.57074024, HILLSLOPE 1.301030074, MAX_EFFECT 74.63768116, TOP 104.4144526",4.29
same,PXC50,"BOTTOM 7.212229631, HILLSLOPE 1.389029539, MAX_EFFECT 78.85304659, TOP 100.0",4.36
same,PXC50,"BOTTOM 8.369250909, HILLSLOPE 1.751405643, MAX_EFFECT 88.77887789, TOP 100.0",4.37
Cn1ncc2c(N3CCCCC3)nc(Nc3ccc(F)c(F)c3)nc21,PXC50,"BOTTOM 9.784183065, HILLSLOPE 1.295074552, MAX_EFFECT 52.03094778, TOP 54.78178501",5.24
same,PXC50,MAX_EFFECT 30.83700441,< 4
same,PXC50,MAX_EFFECT 34.09090909,< 4
CNc1nc(Nc2ccc(F)c(F)c2)nc2c1cnn2C,PXC50,"BOTTOM 0.870209489, HILLSLOPE 0.808254997, MAX_EFFECT 89.4026975, TOP 100.0",5.22
same,PXC50,"BOTTOM 6.300791226, HILLSLOPE 0.864616698, MAX_EFFECT 89.69957082, TOP 97.1703974",5.16
same,PXC50,"BOTTOM -2.296989521, HILLSLOPE 0.747850258, MAX_EFFECT 89.3111639, TOP 97.09484857",5.35
Cn1ncc2c(NCCO)nc(NCCS(C)(=O)=O)nc21,PXC50,MAX_EFFECT 5.936073059,< 4
same,PXC50,MAX_EFFECT 10.75471698,< 4
same,PXC50,MAX_EFFECT 32.3699422,< 4
Cn1ccnc1CN(CCO)C(=O)C1CCN(C(=O)C2CC2)CC1,PXC50,MAX_EFFECT 3.401360544,< 4
same,PXC50,MAX_EFFECT 4.347826087,< 4
same,PXC50,MAX_EFFECT 10.33274956,< 4
Cn1ncc2c(Nc3ccc(F)c(F)c3)nc(Nc3ccc(F)c(F)c3)nc21,PXC50,MAX_EFFECT 4.405286344,< 4
same,PXC50,MAX_EFFECT 13.01652893,< 4
same,PXC50,MAX_EFFECT 15.66731141,< 4
CNc1cc(-c2cccc(CN)c2)c2cc[nH]c2n1,PXC50,"BOTTOM 0.988395417, HILLSLOPE 1.522848712, MAX_EFFECT 89.26174497, TOP 100.0",4.55
same,PXC50,"BOTTOM -0.303339397, HILLSLOPE 1.457263574, MAX_EFFECT 90.27777778, TOP 100.0",4.5
same,PXC50,"BOTTOM -1.705392775, HILLSLOPE 1.008817214, MAX_EFFECT 54.59272097, TOP 100.0",4.07
OCCNc1nc(Nc2ccc(F)c(F)c2)nc2[nH]ncc12,PXC50,"BOTTOM 3.46805435, HILLSLOPE 2.296919563, MAX_EFFECT 68.49315068, TOP 65.56498053",5.11
same,PXC50,"BOTTOM 8.366568489, HILLSLOPE 1.390922894, MAX_EFFECT 66.79316888, TOP 71.6605159",5.22
same,PXC50,"BOTTOM -5.242433447, HILLSLOPE 1.269255479, MAX_EFFECT 62.45283019, TOP 64.77487353",5.31
Cn1ncc2c(NCC3CCCO3)nc(Nc3ccc(F)c(F)c3)nc21 (stereo unspecified),PXC50,"BOTTOM 1.649824941, HILLSLOPE 0.742759749, MAX_EFFECT 82.45614035, TOP 99.7468185",4.96
same,PXC50,"BOTTOM 4.130822452, HILLSLOPE 0.904236715, MAX_EFFECT 86.03773585, TOP 94.6325805",4.99
same,PXC50,"BOTTOM 7.824180632, HILLSLOPE 1.170320257, MAX_EFFECT 82.95165394, TOP 90.00397209",4.93
Cc1cc(C)n(C2CN(CC(=O)N(C)Cc3cnn(C)c3)C2)n1,PXC50,"BOTTOM 1.685263138, HILLSLOPE 1.431243041, MAX_EFFECT 59.07590759, TOP 100.0",4.06
same,PXC50,MAX_EFFECT 33.33333333,< 4
same,PXC50,MAX_EFFECT 44.80286738,< 4
COCCNc1nc(Nc2ccc(F)c(F)c2)nc2c1cnn2C,PXC50,"BOTTOM 0.0, HILLSLOPE 0.788642153, MAX_EFFECT 89.69957082, TOP 101.1762058",5.15
same,PXC50,"BOTTOM 0.0, HILLSLOPE 0.880096509, MAX_EFFECT 92.63657957, TOP 99.00872691",5.23
same,PXC50,"BOTTOM -0.84748474, HILLSLOPE 0.841528212, MAX_EFFECT 93.81044487, TOP 101.2621412",5.29
Cn1ncc2c(NCCO)nc(NCCN3CCOCC3)nc21,PXC50,MAX_EFFECT 4.109589041,< 4
same,PXC50,MAX_EFFECT 10.0,< 4
same,PXC50,MAX_EFFECT 11.56069364,< 4
NS(=O)(=O)c1cc(Cl)cc(Cl)c1,PXC50,MAX_EFFECT 24.26470588,< 3
same,PXC50,MAX_EFFECT 31.80778032,< 3
same,PXC50,MAX_EFFECT 47.99235182,< 2.7
CN(C)S(=O)(=O)c1cccnc1Nc1cccc(C(F)(F)F)c1,PXC50,MAX_EFFECT 3.964757709,< 4
same,PXC50,MAX_EFFECT 9.867172676,< 4
same,PXC50,MAX_EFFECT -2.272727273,< 4
CC(C)c1nc(N2CCC(N3CCCCCC3)CC2)c2cnn(C)c2n1,PXC50,"BOTTOM 1.611649307, HILLSLOPE 1.510978702, MAX_EFFECT 74.4966443, TOP 100.0",4.28
same,PXC50,"BOTTOM 2.404981537, HILLSLOPE 1.138566115, MAX_EFFECT 78.47222222, TOP 100.0",4.48
same,PXC50,"BOTTOM 5.527995165, HILLSLOPE 1.337567516, MAX_EFFECT 71.57712305, TOP 100.0",4.24
COC(=O)c1cnc(Nc2cccc(C(F)(F)F)c2)c(S(N)(=O)=O)c1,PXC50,MAX_EFFECT 3.50877193,< 4
same,PXC50,MAX_EFFECT 6.168224299,< 4
same,PXC50,MAX_EFFECT 6.615776081,< 4
c1cc(-c2ccc3c(c2)CCC32CCN(c3nncs3)CC2)co1,PXC50,"BOTTOM 1.725579768, HILLSLOPE 1.730442881, MAX_EFFECT 81.97573657, TOP 100.0",4.31
same,PXC50,"BOTTOM 2.845642281, HILLSLOPE 1.539467031, MAX_EFFECT 93.05555556, TOP 100.0",4.55
same,PXC50,"BOTTOM 5.084669568, HILLSLOPE 1.629318142, MAX_EFFECT 90.60402685, TOP 100.0",4.52
